Screening data from PubChem.
Only some compounds are listed: those with a hit (about 21% of all), similar ones and a draw of the others.
IL1B secr inh: blocks inflammasome-driven IL-1 beta release | THP-1 LPS/ATP IL-1B secretion, AlphaLISA, 16 h; active compounds read low | 4.7% of 360,000 active | activity change, % at 57.5 µM | AID 743279; in the data active means activity change below about -50%; inconclusive means mostly about -30% to -49%; further: on the % scale 0 is the no-effect control and ±100 the full control effect
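Secreted IL-1B measured by AlphaLISA bead assay after 16 h compound exposure of THP-1 cells; compounds (final up to 57.5 uM) added 1 h before LPS (250 ng/mL) and ATP (1.25 mM) stimulation; lower signal means less secretion.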
D3 ag: D3 dopamine receptor (human) agonism. AID 652048. max activation, %. P35462. 0.58% of 410,000 active. D3R DiscoveRx beta-arrestin cells, luminescence, 90 min; in the data active means max activation above about 30%; further: 0% is about no effect
Target sequence (P35462 whole entry, looked up): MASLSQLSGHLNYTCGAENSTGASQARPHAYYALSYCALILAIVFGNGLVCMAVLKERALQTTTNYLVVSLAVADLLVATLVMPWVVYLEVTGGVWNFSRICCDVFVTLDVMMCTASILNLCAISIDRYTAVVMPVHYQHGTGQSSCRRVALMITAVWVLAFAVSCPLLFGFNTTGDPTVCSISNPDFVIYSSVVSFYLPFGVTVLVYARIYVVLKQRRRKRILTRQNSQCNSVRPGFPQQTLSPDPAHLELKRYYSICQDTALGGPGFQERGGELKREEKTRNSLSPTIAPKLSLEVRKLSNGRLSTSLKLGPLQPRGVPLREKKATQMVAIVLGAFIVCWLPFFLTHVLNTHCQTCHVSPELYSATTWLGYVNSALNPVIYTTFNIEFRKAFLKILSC
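Agonist mode: compounds and dopamine controls were applied to plated cells for 90 min at 37 degrees C after an overnight attachment at 1500 cells/well. Luminescent read-out followed 30 - 60 minutes at room temperature with DiscoveRx detection reagent.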
DT40 TDP1 no CPT: qHTS for Inhibitors of human tyrosyl-DNA phosphodiesterase 1 (TDP1): qHTS in cells in absence of CPT; Potency, µM (doses to about 46.2 µM), inactives show at the highest dose activity change, negative = growth inhibition, actives largely listed as inhibitors; AID 686978, 2013; DT40 Tdp1-/- hTDP1 cells, no CPT, ATP luminescence, 48 h; 15% of 420,000 active; further: potency means the concentration at half of the fitted maximal effect; on the % scale 0 is the no-effect control and ±100 the full control effect; nearly all actives have a fitted effect of over 55% in size
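Compound effects on proliferation are scored in DT40 Tdp1-/-;hTDP1 cells in the absence of CPT. ATP levels (CellTiter-Glo luminescence) are recorded after a ≥48 hr, 37 °C incubation.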
ClpP mod: qHTS Assay for Activators of ClpP | ATP-dependent Clp protease proteolytic subunit (Bacillus subtilis (strain 168)), P80244 | purified B. subtilis ClpP, FRET peptide cleavage, 20 min | Potency, µM (highest dose often 57.5 µM), without a hit: at the top dose activity change, negative = active | 1.9% of 340,000 active; active means well fitted falling curve with a large enough effect; inconclusive means small, poorly fitted or top-dose-only effect; inactive means no such curve, though single readings can be large or run the other way; further: potency means the concentration at half of the fitted maximal effect; the source files actives as falling curves though it sought activators and does not explain the sign; nearly all actives have a fitted effect of over 65% in size
Target sequence (P80244 whole entry, looked up): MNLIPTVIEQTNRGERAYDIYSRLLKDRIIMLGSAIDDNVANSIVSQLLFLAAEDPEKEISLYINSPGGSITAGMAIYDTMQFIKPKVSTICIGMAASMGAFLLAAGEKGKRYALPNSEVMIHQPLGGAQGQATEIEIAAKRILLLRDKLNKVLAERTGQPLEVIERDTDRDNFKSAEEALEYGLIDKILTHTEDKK
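Purified B. subtilis ClpP, 10 microg/mL final in Tris/HCl pH8 with KCl, BSA, glycerol and Tween-20, cleaved an Abz/nitrotyrosine-quenched decapeptide. Fluorescence (ex 320, em 430) was read at 0 and 20 min at room temperature. Delta was normalized to 5.8 microM ADEP and DMSO/no-enzyme controls.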
TDP1 cell CPT: growth inhibition of DT40 Tdp1-/-;hTDP1 cells with camptothecin (screen for TDP1 inhibitors). Potency, µM (top dose mostly 46.2 µM), for inactives: at the highest dose activity change, negative = growth inhibition, actives largely listed as inhibitors. chicken DT40 Tdp1-/-;hTDP1 cells + 20 nM CPT, ATP luminescence, 48 h. 12% of 420,000 active; further: potency means the concentration at half of the fitted maximal effect; on the % scale 0 is the no-effect control and ±100 the full control effect; nearly all actives have a fitted effect of over 55% in size
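Chicken DT40 Tdp1-/- cells stably complemented with human TDP1 were seeded at 400 cells/well in medium containing 20 nM camptothecin, exposed to pin-transferred compounds, and grown at 37 °C for at least 48 hr. Viability was read as ATP luminescence.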
DRD3 antagonist: antagonists of human D3 dopamine receptor; AID 652054; D3R cells, DiscoveRx beta-arrestin luminescence, antagonist mode; active compounds read low; max response, negative = inhibition, %; P35462; 2.5% of 360,000 active; in the data active means max response below about -50%; inconclusive means no clear call, values can overlap the other calls; further: on the % scale 0 is the no-effect control and ±100 the full control effect
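Cells expressing the human receptor were seeded at 1500 cells/well, incubated overnight at 37 degrees C in 5% CO2, then exposed to library compounds with dopamine controls for 90 minutes at 37 degrees C before luminescent detection.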
Numbers without * were called inactive; ? = inconclusive; · = not tested or not shown; [ ] = another dose, or the depositor's remark. Unless noted, the call rests on the fitted dose curve; in most records, active means well fitted inhibition curve with a large enough effect; inconclusive means small, poorly fitted or top-dose-only effect; inactive means flat fitted curve, though single readings scatter.

SMILES | IL1B secr inh | D3 ag | DT40 TDP1 no CPT | ClpP mod | TDP1 cell CPT | DRD3 antagonist
CC1CCCN(C(=O)COC(=O)c2cc(-c3cccs3)nn2-c2ccccc2)C1 (stereo not drawn) | 6.6 | -14.8 | -23.9% | -9.0% | 4.5% | 10.2
COc1ccc2oc(-c3ccc(NC(=O)c4ccc(N5CCOCC5)c([N+](=O)[O-])c4)cc3)nc2c1 | 6.4 | 53.6* | 2.06µM* | -15.1% | ? | 81.5
CCOCC(=O)Nc1ccc2c(c1)N(S(=O)(=O)c1cccs1)CCC2 | -5.6 | -12.8 | ? | 0.9% | ? | -11.9
COCCCNC(=O)c1cc2c(=O)oc3ccc(C)cc3c2s1 | · | 1.2 | 5.8µM* | 4.1% | 6.51µM* | ·
CN(C)C(=O)CCc1ccc2c3c([nH]c2c1)[C@]1(CCC2CCCC2)[C@@H](C(=O)N2CCOCC2)C[C@H](CC(=O)NCC24CC5CC(CC(C5)C2)C4)C(=O)N1CC3 | -26.5 | 1.7 | 23.1µM* | 1.2% | ? | 18.9
Fc1ccc(-c2cn3cc(Cc4ccccc4)sc3n2)cc1 | · | 1.1 | -25.1% | 0.0% | -23.8% | ·
CCC(CO)Oc1cc(NC(=O)c2ccccc2)c2ncn(C(C)C)c2c1 (stereo not drawn) | -16.1 | 9.2 | ? | -1.0% | ? | 13.4
CCN(CC)C(=O)CSc1nc(-c2ccccc2F)nc2c1Cc1c(CO)cnc(C)c1O2 | · | 2.2 | 4.61µM* | 0.3% | 3.66µM* | ·
O=C(C#Cc1ccccc1)Nc1ccccc1F | -93.3* | 0.4 | 18.4µM* | -1.8% | 20.6µM* | -4.6
CC(C)Cn1c(N)c(C(=O)COC(=O)c2cc(C(F)(F)F)nc3ccccc23)c(=O)n(C)c1=O | 6.0 | 33.9* | 18.4µM* | -3.9% | 8.2µM* | 94.7
CC(C)NC(=S)Nc1ccc2cn[nH]c2c1 | 24.4 | 9.6 | -24.2% | -5.6% | 0.1% | 2.7
CN1CCN(CCOC2Cc3ccccc3Sc3ccc(Cl)cc32)CC1 (stereo not drawn) | -71.0* | -8.3 | 20.6µM* | -2.3% | ? | -62.7*
Cc1ccc(CN2CCC[C@]3(N[C@H](c4ccc(C)cc4)[C@@H]4C(=O)N(C)C(=O)[C@@H]43)C2=O)cc1 | -13.2 | -12.4 | ? | 3.6% | ? | ?
COC(=O)C1=C(C)N(Cc2ccccc2)C(=O)N[C@H]1c1cccs1 | 1.0 | -5.3 | ? | -1.6% | ? | -55.1*
CC(C)NS(=O)(=O)c1ccc(OCC(=O)N2CCN(c3cccc(Cl)c3)CC2)cc1 | · | 3.4 | 23.1µM* | -0.1% | 14.6µM* | ·
COc1ccc2[nH]c(=O)c(CN(C(=O)c3cccc(Cl)c3)c3ccccc3OC)cc2c1 | · | 9.1 | ? | -21.9% | 23.1µM* | ·
COc1ccc(Cl)cc1S(=O)(=O)N1CCCC(C(=O)N2CCOCC2)C1 (stereo not drawn) | 5.4 | 6.9 | 0.1% | · | 13.9% | 10.7
CC(C)Cc1ccc(CN2C(C)C(=O)N(Cc3cn(Cc4ccco4)nn3)CCS2(=O)=O)cc1 (stereo not drawn) | ? | 10.6 | ? | 2.5% | ? | 13.3
CCCCS/C(=C(/C#N)C(N)=O)c1cc2c([nH]1)CCCC2 | -66.2* | -6.8 | ? | -1.8% | 20.6µM* | -74.2*
CC(C)c1nn2c(=O)cc(COC(=O)c3ccccc3NC(=O)COc3ccccc3)nc2s1 | · | 1.7 | ? | 16.5% | 5.1% | ·
O=C(NCc1cccc(F)c1)c1cccc2c1C(=O)c1ccc(N3CCOCC3)cc1S2(=O)=O | -0.1 | 55.9* | ? | 3.1% | ? | 20.6
COc1ccc2c(c1)OC(O)(C(F)(F)F)CC2=O (stereo not drawn) | 5.3 | -4.6 | -6.1% | -3.2% | -27.8% | -6.9
O=C(NC(Cc1c[nH]c2ccccc12)C(=O)N1CCOCC1)c1cccs1 (stereo not drawn) | 1.0 | 3.0 | -5.4% | · | 3.5% | 5.7
COc1ccc(NC(=O)C2Cc3c(-c4ccc(Cl)cc4)ccnc3O2)cn1 (stereo not drawn) | -7.1 | 2.8 | 20.6µM* | 0.1% | 14.6µM* | 0.0
CCOC(=O)c1c(C)[nH]c(C)c1S(=O)(=O)NCC(=O)Nc1cccc(Cl)c1 | · | -17.2 | -14.8% | -0.4% | ? | ·
